Data on 64 molecules can be found in PubChem BioAssay AID720579 (National Center for Advancing Translational Sciences (NCATS), 2013).

Out of some 310,000 compounds screened, about 1,900 (0.61%) were called active. Where a call stands in place of a potency, no number is given. Inconclusive results (about 8%) are left out. The call rests on the fitted dose curve; tested in A549 cells. This excerpt belongs to a sample that is enriched for actives.
Potency means the concentration at half of the fitted maximal effect.

A short description of the assay: qHTS for Stage-Specific Inhibitors of Vaccinia Orthopoxvirus: mCherry Reporter Primary qHTS. Further: nearly all actives have a fitted effect of over 35% in size. To be noted: Vaccinia virus mCherry reporter infection, fluorescence; series mostly up to 36.5 µM. (In qHTS, concentration-response curves come from the screen itself.)
Consider `Cc1cc(C)nc(N/N=C/c2c(CO)cnc(C)c2O)n1`, for which the Potency was 12.6 µM (active). Turning to `CC(C)Nc1ncnc2c1ncn2[C@H]1CN(Cc2ccncc2)C[C@@H](CO)O1`, the Potency result is “inactive”.

`CCN1CCCC1CNC(=O)c1ccc2c(c1)NC(=O)/C(=C\c1ccccc1F)S2` (centres undefined): the Potency result was “inactive”. For the molecule `CC1(C(=O)Nc2cccc3c2CCCC3)CCN1C(=O)CCc1ccc(Cl)cc1Cl` (centres undefined), the Potency entry was “inactive”. `COc1cc2nc(N3CCCN(C)CC3)nc(NC(C)C)c2cc1OC`: the Potency entry is “inactive”. Then `COC(=O)[C@]12CCCCC=C1N(Cc1ccc3c(c1)OCO3)C(=O)[C@H](CC(=O)NCc1cccs1)C2`, with “inactive”; and `O=C(CCCN1C(=O)/C(=C/c2ccco2)SC1=S)Nc1ccccc1`, with “inactive”; and `COc1ccc2[nH]c3c(c2c1)CCN[C@H]3C`, with “inactive”. For `Cc1ccccc1-c1nc(NC(C)C)nc2cc(-c3ccccc3)sc12`, the Potency entry was “inactive”.

In the case of `CC(C)C1N=C2c3ccccc3N=C(SCC(=O)c3ccc(O)c(O)c3)N2C1=O` (centres undefined), the Potency is 11.2 µM (active).

As for `COc1ccc(C(O)c2nc(-c3ccc4c(c3)OCO4)cs2)cc1` (centres undefined), the Potency entry is “inactive”.

As for `C=CCC[C@H](Cc1ccc(F)cc1)C(=O)OC[C@@H](NC(=O)[C@@H](CC=C)CC(=O)N[C@H](CO)Cc1ccccc1)C(C)(C)C`, the Potency is 12.6 µM (active). For the molecule `CN(C)c1ccc(/C=N\Nc2ccc([N+](=O)[O-])cc2[N+](=O)[O-])cc1Cl`, the Potency entry is “inactive”. Then `CN(C)c1cccc(NC(=O)c2ccc(-c3ccc(F)c(F)c3)c3ccoc23)c1`, with “inactive”. As to `COc1cccc(-c2cnc3c(NC(C)=O)cc(-c4cccc(NC(C)=O)c4)cn23)c1`, the Potency result is “inactive”. `CCc1nc2ccc(C(=O)Nc3cc(-c4ccccc4)ccc3OC)cn2c1N(CC)CC(=O)N(C)C`: the Potency result is “inactive”. As to `CCN(CC)S(=O)(=O)c1ccc(N2CCN(C)CC2)c(NC(=O)Nc2ccccc2F)c1`, the Potency result was “inactive”.

For the molecule `Cc1ccccc1NC(=O)Cc1nc(COC(=O)CNC(=O)c2ccc(Cl)cc2Cl)cs1`, the Potency entry was “inactive”.

As for `CC(C)n1ncc2c(C(=O)N3CCN(Cc4cccs4)CC3)cc(C3CC3)nc21`, the Potency result is “inactive”. Consider `COC(=O)Cc1ccc(OC2(C)CCN(Cc3ccc4c(c3)OCCO4)C2)cc1` (centres undefined), for which the Potency result is “inactive”.

On to `Cc1cccc(NC(=O)COC(=O)c2ccccc2OCc2cccc(Br)c2)c1`, for which the Potency entry is “inactive”. `CC1(c2cccc(Br)c2)NC(=O)N(CC(=O)NCCC2=CCCCC2)C1=O` (centres undefined): the Potency result was “inactive”. Then `CCc1nc2c(OCc3ccccc3)cccn2c1N(C)C(=O)c1ccco1`, with “inactive”; and `C#CCNc1ccc(C(=O)OCC)cc1`, with “inactive”. Then `O=C1C(Sc2cccc(F)c2)=C[C@@]2(O)CC[C@@H](O)[C@]1(Sc1cccc(F)c1)[C@H]2O`, with “inactive”. On to `CCCc1ccc(C(O)c2ncc(-c3cccc(OC)c3)[nH]2)cc1` (centres undefined), for which the Potency result is “inactive”. Then `CCN(C(=O)Nc1cccc2ccccc12)c1ccccc1`, with “inactive”; and `COc1ccccc1Oc1nc(-c2cccnc2)nc2ccccc12`, with “inactive”. `Cc1ccc(S(=O)(=O)N2CCN(c3ncnc4ccccc34)CC2)cc1`: the Potency entry was “inactive”.

As for `CCC(C(=O)NC(C)(C)C)n1c(-c2ccccc2)nc2ccccc21` (centres undefined), the Potency result was “inactive”. `O=C(CCN1C(=O)/C(=C/c2cccs2)SC1=S)NNC(=O)c1cccc(O)c1`: the Potency entry is “inactive”. With `CCC(c1nnnn1-c1ccc2c(c1)OCCO2)N1CCN(c2ccc(C(F)(F)F)cn2)CC1` (centres undefined), the Potency result was “inactive”. Then `CN1CC[C@H](c2c(O)cc(O)c3c(=O)cc(-c4ccccc4Cl)oc23)[C@H](O)C1`, with 0.316 µM (active); and `CN(C)S(=O)(=O)c1cccc(NC(=O)COC(=O)/C=C/c2cccs2)c1`, with “inactive”; and `COc1ccc(NC(=O)c2sc(=O)n(Cc3ccc(S(=O)(=O)N(C)C)cc3)c2C)cc1`, with “inactive”.

Regarding `COC(=O)c1ccc(NCc2cc(O)ccc2O)cc1`, the Potency is 10 µM (active). Consider `CCCCCNC(=O)C(c1ccc(OC)cc1)n1c(=O)c(-c2ccccc2)nc2ccccc21` (centres undefined), for which the Potency entry was “inactive”. For `CSc1nc(Nc2ccc(F)cc2)cc(-c2ccccc2)n1`, the Potency entry was “inactive”.

`Fc1ccc(-c2nnc(CSc3nnc(-c4ccc5c(c4)OCO5)o3)o2)cc1`: the Potency is 28.2 µM (active). Regarding `CN1CCN(c2ccc(NC(=O)c3ccccc3)cc2)CC1`, the Potency entry was “inactive”. Then `CCCCC(CCCC)c1ccc(C=Nc2ccc(/C=C/c3ccnc4ccccc34)cc2)cc1`, with “inactive”.

Consider `COc1cccc(-c2cc3nc(NCc4ccccc4OC)n(C)c(=O)c3s2)c1`, for which the Potency entry is “inactive”.

Consider `S=C(c1ccccc1)N1CCCC1`, for which the Potency result is “inactive”. On to `CCOC(=O)[C@]12CCCC=C1N(CCC1=CCCCC1)C(=O)[C@H](CC(=O)NCCCOC)C2`, for which the Potency entry is “inactive”. As to `CCC(c1nc2ccccc2[nH]1)n1c(=O)c(-c2cccs2)nc2ccccc21` (centres undefined), the Potency result was “inactive”. `C(=Nc1ccc(/C=C/c2ccnc3ccccc23)cc1)Nc1ccc(/C=C/c2ccnc3ccccc23)cc1`: the Potency entry is “inactive”. As for `Cc1[nH]c(=O)c(C(=O)/C=C/c2ccccc2)c2c1CCCC2`, the Potency is 3.16 µM (active).

In the case of `C=CC(=O)Nc1ccc(Nc2ccnc(Nc3ccc(N4CCN(C)CC4)cc3)n2)cc1`, the Potency was 5.01 µM (active). Then `CC1Cc2ccccc2N1S(=O)(=O)c1c(N)n(C)c(=O)n(C)c1=O` (centres undefined), with “inactive”. Regarding `COCOCCn1cc(CN2CCS(=O)(=O)N(Cc3ccc(-c4ccc(OC)cc4)cc3)C(CC(C)C)C2=O)nn1` (centres undefined), the Potency result is “inactive”. Take `O=C(NNC(=O)c1ccccc1O)c1ccccc1O`: the Potency is 15.8 µM (active).

On to `COc1ccc(-c2nnc(-c3ccc4ccccc4c3)o2)cc1`, for which the Potency entry was “inactive”. For the molecule `CC(C)NC(=O)C1(C)CCCCCN1C(=O)c1ccc(-c2ccccc2)cc1` (centres undefined), the Potency result was “inactive”. `Cc1ccc(NC(=O)c2cc(-c3ccccc3O)n[nH]2)cc1C`: the Potency result is “inactive”. For the molecule `CC(NC(=O)c1ccccc1)C(=O)Nc1ccccc1` (centres undefined), the Potency result was “inactive”. Turning to `Brc1cccc[n+]1Cc1cccc(C[n+]2ccccc2Br)c1`, the Potency result was “inactive”.

For `C/C(=N\NC(=O)c1ccoc1C)c1ccccc1O`, the Potency is 1.12 µM (active).

Consider `CC(=O)/C(=N\Nc1ccc(Cl)cc1Cl)Sc1cccc2cccnc12`, for which the Potency was 3.55 µM (active).

Consider `CCOc1ccc(S(=O)(=O)Nc2ccc(OC)nc2)cc1`, for which the Potency result is “inactive”. Then `O=C(/C=C/c1ccc(Cl)c([N+](=O)[O-])c1)c1ccc(O)cc1`, with “inactive”. Then `CCOc1ccc(-c2cc(C(=O)N/N=C/c3ccc(O)cc3)c3ccccc3n2)cc1`, with 3.98 µM (active). Then `Cc1ccc(-n2c(SCC(=O)N3c4ccccc4Sc4ccccc43)nnc2-c2ccncc2)cc1`, with “inactive”.

For `COc1cccc(NC(=O)C2(C)CCN2C(=O)CCC2CCCC2)c1` (centres undefined), the Potency result was “inactive”.

`Cc1c(Cl)c([N+](=O)[O-])nn1CCCC(=O)Nc1cc(Cl)ccc1Cl`: the Potency entry is “inactive”.
